According to the supplement of paper PMC12494721:
Structures can show the parent of a compound that is named as a salt.

Test system: Escherichia coli IAI1
Test: fold change of Putrescine concentration vs plate DMSO controls (fold change (ratio)); higher = more amine produced, active = hit call of the paper (significant change in both replicates, either direction)
Conditions: incubation time: 27 h, anaerobic, 37 °C;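 for the amine columns active = adjusted P below 0.05 in both replicates with a change the same way and a mean fold change under 0.8 or over 1.25; inactive = the rest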
Outline: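 Using LC–triple-quadrupole MS with dynamic MRM, amines were quantified against external calibration curves and corrected for drift within each batch. Samples were whole anaerobic mGAM cultures of four gut strains, grown 27 h at 37 °C from OD 0.1 before 1:1 dilution, extracted with cold acetonitrile/methanol containing 0.1% formic acid and centrifuged. Compounds were present at 20 µM final (sweeteners at 50 µM final). The numbers are fold changes versus plate DMSO controls, each the mean of 2 biological replicates.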

Compound | fold change of Putrescine concentration
CN1CCCN=C1/C=C/c1cccc(O)c1 [Oxantel pamoate] (20 µM) | 1.03 (inactive)
COC(=O)[C@H](c1ccccc1Cl)N1CCc2sccc2C1 [Clopidogrel] (20 µM) | 1.23 (inactive)
CCCCCCCCCCCCCCCCCCCCCC(=O)Nc1ccn([C@@H]2O[C@H](CO)[C@@H](O)[C@@H]2O)c(=O)n1 [Enocitabine] (20 µM) | 1.01 (inactive)
CN(C)CCCN1c2ccccc2[S+]([O-])c2ccc(Cl)cc21 (centres undefined) [Chlorpromazine Sulfoxide] (20 µM) | 0.993 (inactive)
CCN(CC)CCOC(=O)C1(c2ccc([N+](=O)[O-])cc2)CCCC1 [Nitrocaramiphen hydrochloride] (20 µM) | 1.03 (inactive)
COc1ccc(CC2c3cc(OC)c(OC)cc3CC[N+]2(C)CCC(=O)OCCCCCOC(=O)CC[N+]2(C)CCc3cc(OC)c(OC)cc3C2Cc2ccc(OC)c(OC)c2)cc1OC (centres undefined) [Atracurium besylate] (20 µM) | 1.09 (inactive)
O=C(O)C[C@H](O)C[C@H](O)/C=C/c1c(C2CC2)nc2ccccc2c1-c1ccc(F)cc1 [Pitavastatin calcium] (20 µM) | 1.01 (inactive)
CC(Cc1cccc(C(F)(F)F)c1)NCCOC(=O)c1ccccc1 (centres undefined) [Benfluorex] (20 µM) | 1.06 (inactive)
S=c1[nH]cnc2nc[nH]c12 [Mercaptopurine] (20 µM) | 1.06 (inactive)
CC(C(=O)O)c1ccc(N2Cc3ccccc3C2=O)cc1 (centres undefined) [Indoprofen] (20 µM) | 0.977 (inactive)
C[C@@H](O[C@H]1OCCN(Cc2n[nH]c(=O)[nH]2)[C@H]1c1ccc(F)cc1)c1cc(C(F)(F)F)cc(C(F)(F)F)c1 [Aprepitant] (20 µM) | 1.03 (inactive)
Cc1nnc(NS(=O)(=O)c2ccc(N)cc2)s1 [Sulfamethizole] (20 µM) | 0.961 (inactive)
O=C(Cn1c(=O)sc2ccc(Cl)cc21)N1CCN(CCO)CC1 [Tiaramide Hydrochloride] (20 µM) | 0.959 (inactive)
Clc1ccc(COC(Cn2ccnc2)c2ccc(Cl)cc2Cl)c(Cl)c1 (centres undefined) [Miconazole] (20 µM) | 1.2 (inactive)
Cc1cn[nH]c1 [Fomepizole] (20 µM) | 0.999 (inactive)
CC[C@H]1OC(=O)[C@H](C)[C@@H](O[C@H]2C[C@@](C)(OC)[C@@H](O)[C@H](C)O2)[C@H](C)[C@@H](O[C@@H]2O[C@H](C)C[C@H](N(C)C)[C@H]2O)[C@](C)(OC)C[C@@H](C)C(=O)[C@H](C)[C@@H](O)[C@]1(C)O [Clarithromycin] (20 µM) | 0.434 (inactive)
CCCC(=O)OCOC(=O)C1=C(C)NC(C)=C(C(=O)OC)C1c1cccc(Cl)c1Cl (centres undefined) [Clevidipine] (20 µM) | 1.04 (inactive)
CC[N+](CC)(CC(=O)Nc1c(C)cccc1C)Cc1ccccc1 [Denatonium benzoate] (20 µM) | 1 (inactive)
COc1cc(/C=C/C(=O)N2CCN(CC(=O)N3CCCC3)CC2)cc(OC)c1OC [Cinepazide maleate] (20 µM) | 1.01 (inactive)
COC(=O)C1=C(C)NC(C)=C(C(=O)O[C@H]2CCN(Cc3ccccc3)C2)[C@H]1c1cccc([N+](=O)[O-])c1 [Barnidipine Hydrochloride] (20 µM) | 0.989 (inactive)

Compound | fold change of Putrescine concentration
COCCCOc1ccnc(C[S+]([O-])c2nc3ccccc3[nH]2)c1C (centres undefined) [Rabeprazole sodium salt] (20 µM) | 0.886 (inactive)
CN(C)[C@@H]1C(=O)C(C(N)=O)=C(O)[C@@]2(O)C(=O)C3=C(O)c4c(O)ccc(Cl)c4[C@@H](O)[C@H]3C[C@@H]12 [Demeclocycline hydrochloride] (20 µM) | 0.239 (active)
O=C1[C@H]2CCCC[C@H]2C(=O)N1CCCCN1CCN(c2nsc3ccccc23)CC1 [Perospirone hydrochloride] (20 µM) | 0.989 (inactive)
CC1=C(/C=C/C(C)=C/C=C/C(C)=C/C(=O)O)C(C)(C)CCC1 [Retinoic acid] (20 µM) | 1.01 (inactive)
C[N+]1(C)CCC(OC(=O)C(O)(c2ccccc2)C2CCCC2)C1 (centres undefined) [Glycopyrrolate bromide] (20 µM) | 1.08 (inactive)
COc1ccc2cc([C@H](C)C(=O)O)ccc2c1 [(S)-Naproxen] (20 µM) | 1.06 (inactive)
C1CCC(C(CC2CCCCN2)C2CCCCC2)CC1 (centres undefined) [Perhexiline maleate] (20 µM) | 1.05 (inactive)
COc1ccc(-c2cc(=O)c3c(O)cc(O[C@@H]4O[C@H](CO[C@@H]5O[C@@H](C)[C@H](O)[C@@H](O)[C@H]5O)[C@@H](O)[C@H](O)[C@H]4O)cc3o2)cc1O [Diosmin] (20 µM) | 0.961 (inactive)
CC(C)N1CCN(c2ccc(OCC3COC(Cn4cncn4)(c4ccc(Cl)cc4Cl)O3)cc2)CC1 (centres undefined) [Terconazole] (20 µM) | 1 (inactive)
CCCCNc1ccc(C(=O)OCCN(C)C)cc1 [Tetracaine hydrochloride] (20 µM) | 0.956 (inactive)
CCC(=O)OCC(=O)[C@@]1(OC(=O)CC)[C@H](C)C[C@H]2[C@H]3[C@H]([C@@H](O)C[C@@]21C)[C@@]1(C)C=CC(=O)C=C1C[C@H]3Cl [Alclometasone dipropionate] (20 µM) | 1.03 (inactive)
C#CCN(C)CCCOc1ccc(Cl)cc1Cl [Clorgyline hydrochloride] (20 µM) | 0.968 (inactive)
CCCCS(=O)(=O)N[C@@H](Cc1ccc(OCCCCC2CCNCC2)cc1)C(=O)O [Tirofiban hydrochloride] (20 µM) | 0.994 (inactive)
CC(C)CN(C[C@@H](O)[C@H](Cc1ccccc1)NC(=O)O[C@H]1CCOC1)S(=O)(=O)c1ccc(N)cc1 [Amprenavir] (20 µM) | 1.14 (inactive)
CC[C@H](C)C(=O)O[C@H]1C[C@@H](C)C=C2C=C[C@H](C)[C@H](CC[C@@H]3C[C@@H](O)CC(=O)O3)[C@H]21 [Lovastatin] (20 µM) | 0.975 (inactive)
CN(C)CCN(Cc1ccc(Cl)cc1)c1ccccn1 [Chloropyramine hydrochloride] (20 µM) | 0.817 (inactive)
COC(c1ccccc1)(c1ccccc1)[C@H](Oc1nc(C)cc(C)n1)C(=O)O [Ambrisentan] (20 µM) | 1.21 (inactive)
O=C(O)CCC(=O)Nc1ccc(S(=O)(=O)Nc2nccs2)cc1 [Succinylsulfathiazole] (20 µM) | 1.04 (inactive)
CN(C)CCC=C1c2ccccc2C=Cc2ccccc21 [Cyclobenzaprine hydrochloride] (20 µM) | 0.987 (inactive)
